The record followed here is PubChem BioAssay.

“And” between values parts separate entries of the source, which are not always exact repeats. Identical values can stand only once. A number with no mark means an inactive call. The source made the active and inactive calls.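 The calls were made as follows, unless noted: active = aptamer binding inhibition above 30%, about 3 SD of noise from non-fluorescent compounds; inactive = inhibition at or below 30%.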

Chain of Beta-2 adrenergic receptor (Homo sapiens) (P07550 whole entry, looked up): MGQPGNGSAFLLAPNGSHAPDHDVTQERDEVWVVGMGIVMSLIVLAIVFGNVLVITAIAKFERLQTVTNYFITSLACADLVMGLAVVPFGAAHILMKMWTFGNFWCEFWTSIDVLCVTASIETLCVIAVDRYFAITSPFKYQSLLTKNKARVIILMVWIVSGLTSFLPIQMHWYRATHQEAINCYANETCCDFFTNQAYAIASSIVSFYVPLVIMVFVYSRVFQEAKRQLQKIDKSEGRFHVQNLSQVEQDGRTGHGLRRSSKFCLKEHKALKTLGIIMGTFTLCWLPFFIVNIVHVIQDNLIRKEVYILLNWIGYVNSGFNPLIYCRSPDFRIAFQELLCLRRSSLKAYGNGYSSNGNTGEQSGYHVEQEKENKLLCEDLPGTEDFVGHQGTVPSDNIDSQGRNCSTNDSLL

The first test deals with Beta-adrenergic receptor kinase 1 (Homo sapiens) (UniProt P25098). Kind of test: GRK2 binders displacing RNA aptamer, biochemical, validation, human GRK2, bead flow cytometry (AID 488806). As to conditions: bead-bound GRK2, FAM-aptamer displacement, at 10 µM, stronger effect = higher value.
Chain of Beta-adrenergic receptor kinase 1 (Homo sapiens) (P25098 whole entry, looked up): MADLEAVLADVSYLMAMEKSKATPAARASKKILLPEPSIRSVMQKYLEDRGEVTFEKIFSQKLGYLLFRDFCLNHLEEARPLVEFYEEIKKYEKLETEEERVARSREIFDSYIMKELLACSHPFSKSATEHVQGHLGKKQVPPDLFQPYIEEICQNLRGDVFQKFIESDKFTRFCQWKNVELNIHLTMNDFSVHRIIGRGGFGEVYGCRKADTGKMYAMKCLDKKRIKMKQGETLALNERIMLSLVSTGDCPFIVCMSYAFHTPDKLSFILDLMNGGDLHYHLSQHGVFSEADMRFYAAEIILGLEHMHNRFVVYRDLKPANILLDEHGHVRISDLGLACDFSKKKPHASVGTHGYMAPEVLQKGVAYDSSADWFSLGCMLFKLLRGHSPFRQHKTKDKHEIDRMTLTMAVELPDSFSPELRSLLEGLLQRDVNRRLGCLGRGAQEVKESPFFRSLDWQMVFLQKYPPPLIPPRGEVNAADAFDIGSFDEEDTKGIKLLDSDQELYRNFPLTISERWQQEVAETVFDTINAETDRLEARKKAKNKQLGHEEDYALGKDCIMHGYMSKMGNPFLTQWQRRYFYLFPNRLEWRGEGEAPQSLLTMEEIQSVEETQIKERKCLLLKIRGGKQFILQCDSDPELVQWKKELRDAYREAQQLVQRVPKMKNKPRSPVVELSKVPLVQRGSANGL
In the case of `Cc1nc(-c2coc3c(CN(C)C)c(O)ccc3c2=O)cs1`, the aptamer binding inhibition was 6%.
As for `COCCCN1C(=O)C(=O)/C(=C(/O)c2ccc3c(c2)CC(C)O3)C1c1cccnc1` (stereo not drawn), the aptamer binding inhibition was -1%.
Regarding `O=C(Nc1ccccc1C(=O)N1CCCCCC1)c1ccccc1Cl`, the aptamer binding inhibition was 4%.
Same read-out and setting: for `Fc1ccc(-c2cc(-c3ccccc3)nc(-n3cccn3)n2)cc1` the value was 4%.
The same measure, in the same setting: the value for `NS(=O)(=O)c1cc2c(cc1Cl)NC(C(Cl)Cl)NS2(=O)=O` (stereo not drawn) was 4%.
Take `CCC(C(=O)Nc1ccc2c(c1)OCCO2)c1ccccc1` (stereo not drawn): the aptamer binding inhibition is -1%.
In the case of `c1ccc(CNc2ncnc3nc[nH]c23)cc1`, the aptamer binding inhibition was 6%.
As for `Cc1cc(/C=N/O)c(C)n1-c1ccc(Br)cc1`, the aptamer binding inhibition is 2%.
In the case of `COc1ccc(/C=C/C(=O)c2cc3cccc(OC)c3oc2=O)cc1`, the aptamer binding inhibition is 0%.
For `Cc1ccc(C2=NOC(=O)/C2=C\C=C\c2ccccc2)cc1`, the aptamer binding inhibition is -4%.
In the case of `CCc1ccc(/C=C2\Oc3cc(OC(=O)N4CCOCC4)ccc3C2=O)cc1`, the aptamer binding inhibition is 4%.
The same measure, in the same setting: the value for `COc1cc(NC(=S)NN2CCN(C)CC2)cc(OC)c1OC` was 3%; that for `C[C@]12CCC3C(CC=C4C[C@@H](O)CC[C@@]43C)C1CCC2[C@]1(C)CCC(=O)O1` (stereo partly drawn) was 4%; that for `COC(=O)c1cc(OC)c(OC)cc1NC(=O)CN1C(=O)c2ccccc2C1=O` was -2%.
As to `c1ccc(CN(CC2=NCCN2)c2ccccc2)cc1`, the aptamer binding inhibition is 1% and 2%.
As for `Cc1oncc1C(=O)Nc1ccc(C(F)(F)F)cc1`, the aptamer binding inhibition was 10%.
Take `Cn1cc(C2N3CC4(C)CN2CC(C)(C3)C4=O)c2ccccc21` (stereo not drawn): the aptamer binding inhibition is 2%.
In the case of `CCCCOc1cc(C(=O)NCCN(CC)CC)c2ccccc2n1`, the aptamer binding inhibition is -2% and -3%.
Turning to `O=C(CSCc1ccccc1)NCCCN1CCOCC1`, the aptamer binding inhibition is 3%.
In the case of `COC(=O)c1ccc(OCCCCN2CC(C)OC(C)C2)cc1` (stereo not drawn), the aptamer binding inhibition was 0%.
Still for that read-out and setting: the value for `CCOc1ccc(C(=O)NC(C)C2COc3ccccc3O2)cc1` (stereo not drawn) was 6%; that for `CSCC[C@H](NC(=O)OC(C)(C)C)C(=O)N1CCC(C(=O)N[C@@H](C)C(=O)O)CC1` was 2%; that for `O=C(N/C(=C/C=C\c1ccccc1)C(=O)N1CCOCC1)c1ccc(Br)cc1` was 1%.
As for `COc1ccc2[nH]c(=O)c(CN(C(=O)c3ccco3)C(C)C)cc2c1`, the aptamer binding inhibition is 3%.
Consider `COc1cc(-c2cccs2)cc(=O)c2c(C)oc(C)c12`, for which the aptamer binding inhibition was -1%.
On the same count and under the same terms, the value for `CCC(=O)O[C@]1(C(=O)CCl)[C@@H](C)C[C@H]2[C@@H]3CCC4=CC(=O)C=C[C@]4(C)[C@@]3(F)[C@@H](O)C[C@@]21C` was 4%; that for `COCCN(CCOC)Cc1c(C)[nH]c2c(C)c(C)ccc2c1=O` was 0%; that for `COc1ccccc1/C=C/C(=O)OCCN1CCOCC1` was -4%.
Consider `c1ccc(Cn2nnc3cnccc32)cc1`, for which the aptamer binding inhibition was 2%.
For `Nc1cnn(C2OC(CO)C(O)C2O)c(=O)n1` (stereo not drawn), the aptamer binding inhibition is 3%.
The same measure, in the same setting: the value for `Cc1ccc(C(=O)Nc2ccccc2C(=O)NC(C(=O)O)C(C)C)cc1` (stereo not drawn) was 3%.
With `NC(CO)C(=O)NNCc1ccc(O)c(O)c1O` (stereo not drawn), the aptamer binding inhibition is 8%.
Take `CC12CCCCN1CCCc1c2[nH]c2ccccc12` (stereo not drawn): the aptamer binding inhibition was -6%.
Turning to `CN(C)CCN(Cc1ccc(Cl)cc1)c1ccccn1`, the aptamer binding inhibition is -4%.
Still for that read-out and setting: the value for `CSc1cccc(NC(=O)/C=C/c2ccccc2)c1` was 1%; that for `Cc1oc2cc(O)cc(O)c2c(=O)c1-c1ccc2c(c1)OCCCO2` was 3%; that for `CNC(=O)Oc1ccc2c(c1)[C@]1(C)CCN(C)[C@@H]1N2C` was 3%.
`CCCCNc1ccc(C(=O)OCCN(C)C)cc1`: the aptamer binding inhibition was -1%.
Regarding `O=C(COc1cc(O)c2c(=O)c3ccccc3oc2c1)OCc1ccccc1`, the aptamer binding inhibition was -2%.

A further test concerns the target Beta-2 adrenergic receptor (Homo sapiens) (UniProt P07550). Kind of test: beta2AR agonists driving receptor internalization, pilot screen, cell-based, FAP fluorogen, flow cytometry, validation set (AID 504459;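 active = percent response above 42, roughly 3 SD of non-fluorescent test compounds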;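 also: agonist-driven loss of surface beta2AR via internalization measured by FAP dye flow cytometry; reference of the scale not given here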). The settings on record: Am2.2-beta2AR cells, FAP surface receptor flow cytometry; at 10 µM; stronger effect = higher value.
As to `Cc1nc(-c2coc3c(CN(C)C)c(O)ccc3c2=O)cs1`, the response is 4.53%.
In the case of `COCCCN1C(=O)C(=O)/C(=C(/O)c2ccc3c(c2)CC(C)O3)C1c1cccnc1` (stereo not drawn), the response is -22.5%.
With `O=C(Nc1ccccc1C(=O)N1CCCCCC1)c1ccccc1Cl`, the response is -9.01%.
Regarding `Fc1ccc(-c2cc(-c3ccccc3)nc(-n3cccn3)n2)cc1`, the response is 8.42%.
Regarding `NS(=O)(=O)c1cc2c(cc1Cl)NC(C(Cl)Cl)NS2(=O)=O` (stereo not drawn), the response was 23.7%.
As for `CCC(C(=O)Nc1ccc2c(c1)OCCO2)c1ccccc1` (stereo not drawn), the response is 3.82%.
On to `c1ccc(CNc2ncnc3nc[nH]c23)cc1`, for which the response was 1.86%.
Turning to `Cc1cc(/C=N/O)c(C)n1-c1ccc(Br)cc1`, the response is 11.8%.
For the compound `COc1ccc(/C=C/C(=O)c2cc3cccc(OC)c3oc2=O)cc1`, the response was 7.46%.
In the case of `Cc1ccc(C2=NOC(=O)/C2=C\C=C\c2ccccc2)cc1`, the response was 34%.
On to `CCc1ccc(/C=C2\Oc3cc(OC(=O)N4CCOCC4)ccc3C2=O)cc1`, for which the response was -17.4%.
`COc1cc(NC(=S)NN2CCN(C)CC2)cc(OC)c1OC`: the response was -10.5%.
In the case of `C[C@]12CCC3C(CC=C4C[C@@H](O)CC[C@@]43C)C1CCC2[C@]1(C)CCC(=O)O1` (stereo partly drawn), the response was 1.67%.
For `COC(=O)c1cc(OC)c(OC)cc1NC(=O)CN1C(=O)c2ccccc2C1=O`, the response was -5.28%.
As to `c1ccc(CN(CC2=NCCN2)c2ccccc2)cc1`, the response is 7.43% and -2.34%.
As for `Cc1oncc1C(=O)Nc1ccc(C(F)(F)F)cc1`, the response is -21.8%.
Consider `Cn1cc(C2N3CC4(C)CN2CC(C)(C3)C4=O)c2ccccc21` (stereo not drawn), for which the response was -3.83%.
For the compound `CCCCOc1cc(C(=O)NCCN(CC)CC)c2ccccc2n1`, the response is -3.62%.
Turning to `O=C(CSCc1ccccc1)NCCCN1CCOCC1`, the response is -1.38%.
Same read-out and setting: the value for `COC(=O)c1ccc(OCCCCN2CC(C)OC(C)C2)cc1` (stereo not drawn) was 2.87%.
As for `CCOc1ccc(C(=O)NC(C)C2COc3ccccc3O2)cc1` (stereo not drawn), the response was -18%.
Regarding `CSCC[C@H](NC(=O)OC(C)(C)C)C(=O)N1CCC(C(=O)N[C@@H](C)C(=O)O)CC1`, the response was 6.5%.
Regarding `O=C(N/C(=C/C=C\c1ccccc1)C(=O)N1CCOCC1)c1ccc(Br)cc1`, the response is -28%.
As for `COc1ccc2[nH]c(=O)c(CN(C(=O)c3ccco3)C(C)C)cc2c1`, the response was -2.75%.
As to `COc1cc(-c2cccs2)cc(=O)c2c(C)oc(C)c12`, the response is 54% (active).
In the case of `CCC(=O)O[C@]1(C(=O)CCl)[C@@H](C)C[C@H]2[C@@H]3CCC4=CC(=O)C=C[C@]4(C)[C@@]3(F)[C@@H](O)C[C@@]21C`, the response is 11.3%.
For the compound `COCCN(CCOC)Cc1c(C)[nH]c2c(C)c(C)ccc2c1=O`, the response was 4.86%.
With `COc1ccccc1/C=C/C(=O)OCCN1CCOCC1`, the response is -13.3%.
As to `c1ccc(Cn2nnc3cnccc32)cc1`, the response was 0.22%.
On to `Nc1cnn(C2OC(CO)C(O)C2O)c(=O)n1` (stereo not drawn), for which the response was -1.33%.
For `Cc1ccc(C(=O)Nc2ccccc2C(=O)NC(C(=O)O)C(C)C)cc1` (stereo not drawn), the response was -2.49%.
Turning to `NC(CO)C(=O)NNCc1ccc(O)c(O)c1O` (stereo not drawn), the response was 8.54%.
As for `CC12CCCCN1CCCc1c2[nH]c2ccccc12` (stereo not drawn), the response is 8.33%.
As to `CN(C)CCN(Cc1ccc(Cl)cc1)c1ccccn1`, the response was -7.41%.
Same read-out and setting: for `CSc1cccc(NC(=O)/C=C/c2ccccc2)c1` the value was 1.66%; for `Cc1oc2cc(O)cc(O)c2c(=O)c1-c1ccc2c(c1)OCCCO2`, 5%.
For `CNC(=O)Oc1ccc2c(c1)[C@]1(C)CCN(C)[C@@H]1N2C`, the response is -21.5%.
As to `CCCCNc1ccc(C(=O)OCCN(C)C)cc1`, the response is -12.7%.
The same measure, in the same setting: the value for `O=C(COc1cc(O)c2c(=O)c3ccccc3oc2c1)OCc1ccccc1` was -4.65%.
